# Source: PMC4552634, “A New Set of Chemical Starting Points with Plasmodium falciparum Transmission-Blocking Potential for Antimalarial Drug Discovery” (PLoS ONE, 2015)
# In all, about 13,000 compounds went through this assay and about 3,200 (25%) showed an effect of 50% or more. The list shows a part of the results.
# System: P. falciparum stage V gametocytes
# Set-up: BacTiter-Glo ATP luminescence viability of purified stage V gametocytes in 384-well plates, per cent inhibition versus DMSO
# Conditions: 48 h, 5 µM; inhibitor
row,Compound,% Inhibition [%]
1,CCc1ccc(-c2cnc(N)c3cc(-c4ccnc(N)n4)ccc23)cc1 [TCMDC-134546],12.63
2,CCCCCOc1ccc(C=NNc2nc(-c3ccccc3)cc(=O)[nH]2)cc1 [TCMDC-124237],29.87
3,COc1ccc(C2C(C(=O)OC3CCCC3)=C(C)NC3=C2C(=O)CCC3)cc1Br (stereo not drawn) [TCMDC-124211],-24.26
4,O=S(=O)(NCCN1CCCC1)c1ccc(-c2ccc(CNCc3ccc(F)cc3)cc2)s1 [TCMDC-132284],66.59
5,Nc1nc(N)c(-c2ccccc2)c(=O)[nH]1 [TCMDC-137349],4.514
6,CN1CCCC(CN2CCN(Cc3cccc(-c4ccc(-c5nc6ccccc6[nH]5)cc4)c3)CC2)C1 (centres unmarked) [TCMDC-133888],60.97
7,CCN(CC)CCN1C(=O)c2oc3ccc(F)cc3c(=O)c2C1c1cccc(Cl)c1 (centres unmarked) [TCMDC-124911],13.72
8,CCOC(=O)CNCC(=O)c1ccc(OCc2ccccc2)cc1 [TCMDC-131777],33.46
9,CCc1cc(OC)ccc1C1CCN(CCCCNC(=O)c2ccc(NC(=O)c3ccc(Cl)cc3)cc2)CC1 [TCMDC-138360],-6.372
10,Nc1c(Cl)cc(C(O)CNCCCCCCCCCc2ccccn2)cc1Cl (stereo not drawn) [TCMDC-132100],20.05
11,CCc1ccc(C(=O)NC(=O)c2ccccc2O)cc1 [TCMDC-123479],19.58
12,COc1c(C2CCN(CCCCNC(=O)c3ccc(-c4ccc(C#N)cc4)nc3)CC2)ccc2c1CCCC2 [TCMDC-134688],-0.6168
13,CCCN(CC1CC1)c1nc(C)nc2c(-c3ccccc3)cc(C)cc12 [TCMDC-138123],91.17
14,O=C(c1ccccc1)N1CCC(CN2CCOC(c3ccccc3)(c3ccccc3)C2)CC1 [TCMDC-136346],86.1
15,O=C(NCCCCN1CCC(c2ccc3c(c2OCc2ccncc2)CCCC3)CC1)c1ccc(NC(=O)c2ccc(Cl)cc2)cc1 [TCMDC-138725],119.9
16,O=[N+]([O-])c1ccccc1/C=N/Nc1ccnc2ccc(C(F)(F)F)cc12 [TCMDC-142044],-33.57
17,Cc1[nH]c(C)c(-c2ccc(Sc3ccc(Cl)cc3)cc2)c(=O)c1Br [TCMDC-137404],66.05
18,COc1cccc(CN2CCCN(Cc3cccc(NC(=O)c4cc5ccccc5s4)c3)CC2)c1 [TCMDC-141874],-57.17
19,Cc1noc(C)c1-c1ccc(C(=C2CCCCCC2)c2ccc(O)cc2)cc1 [TCMDC-135873],-11.65
20,Cc1ccccc1C1CCN(C2CCC(NC(=O)c3csc(-c4cccc(Cl)c4)n3)CC2)CC1 (stereo not drawn) [TCMDC-134104],-68.67
21,N#Cc1ccc(CNCCCCCCNCc2ccc(C#N)c3ccccc23)c2ccccc12 [TCMDC-137849],40.84

row,Compound,% Inhibition [%]
1,CC(C)(C)c1nn(-c2ccccc2)c2[nH]c(=O)c(CNC3CCCC3)cc12 [TCMDC-136483],5.874
2,COc1ccc2nc3cc(Cl)ccc3c(Nc3ccc(Oc4ccc(Nc5c6ccc(Cl)cc6nc6ccc(OC)cc56)cc4)cc3)c2c1.Cl [TCMDC-137674],-12.74
3,O=C(NC1CC1)c1ccc(N2CCOc3ccc(Cl)cc32)s1 [TCMDC-125270],3.185
4,CNCCNCc1cccc(-c2ccc(-c3nc4ccccc4[nH]3)s2)c1 [TCMDC-132823],28.05
5,CC(C)c1ccc(N(CC(=O)N/N=C/c2ccc(C(F)(F)F)cc2)S(=O)(=O)c2ccc(C(F)(F)F)cc2)cc1 [TCMDC-135354],13.17
6,FC(F)(F)c1ccc(COc2cc(Cl)ccc2Cn2ccnc2)cc1 [TCMDC-137640],-9.557
7,O=C(/C=C/c1ccccc1O)N1CCC(CCN2CCC(c3c[nH]c4ccccc34)CC2)CC1 [TCMDC-139712],101.8
8,COc1ccc(Nc2nc(NC3CCCC3)cc(-c3ccc(OC)cc3)n2)cc1 [TCMDC-133468],-75.14
9,COc1ccc(NC(=O)N2CCCN(CCCCCNC(=O)/C=C/c3ccc(Cl)cc3)CC2)cc1Cl [TCMDC-136103],-49.97
10,COc1ccc(-c2onc(C(F)(F)F)c2-c2cc3ccccc3o2)c(O)c1 [TCMDC-124534],7.209
11,O=C(Nc1ccc(-c2nc3ccccc3[nH]2)cc1)c1ccc(S(=O)(=O)N2CCc3ccccc32)cc1 [TCMDC-125713],-13.88
12,COc1cc2ccccc2c(OC)c1CCNCCCCNCCc1c(OC)cc2ccccc2c1OC [TCMDC-137842],116.9
13,CC(CN1CCN(C)CC1)C(=O)Nc1ccc(-c2cccc(-c3nc4ccccc4[nH]3)c2)cc1 (centres unmarked) [TCMDC-137139],81.76
14,CS(=O)(=O)N1CC2(CCN(CCC(NC(=S)Nc3ccccc3)c3ccc(Cl)c(Cl)c3)CC2)c2ccccc21 (centres unmarked) [TCMDC-141770],57.16
15,C[C@@H]1CC[C@H](NC(=O)[C@H](CC2CCCC2)NC(=O)N2CCNCC2)C(=O)CN1S(=O)(=O)c1ccccn1 [TCMDC-141571],57.62
16,Cc1cc(C)c(CON2C(N)=NC(N)=NC2(C)C)cc1C [TCMDC-131652],-5.978
17,Cc1cc(N[C@@H](Cc2ccccc2)C(=O)NCc2cccc(F)c2)nc(NCCCOC(C)C)n1 [TCMDC-134822],52.41
18,COc1ccc2nccc([C@@H](O)CN3CCC(NCc4ccc(OC)c(NC(C)=O)c4)CC3)c2c1 [TCMDC-141564],-24.43
19,CC(C)(C)c1ccc(-c2nnc(N)nc2N)cc1 [TCMDC-137284],-12.55
20,CCOc1ccc(OCC)c(N2CCN(CCCCNC(=O)c3ccc(NC(=O)c4ccc(Cl)cc4)cc3)CC2)c1 [TCMDC-138224],-9.659
21,O=C(O)C(F)(F)F.c1cncc(CCNCc2ccc(-c3cccc(-c4nc5ccccc5[nH]4)c3)cc2)c1 [TCMDC-132554],4.222

row,Compound,% Inhibition [%]
1,Cc1cc(Nc2cccc(C(F)(F)F)c2)nc(N)n1 [TCMDC-124264],7.363
2,O=C(Nc1ccc(Cl)c(C(F)(F)F)c1)NC1CCN(CCCCCNC(=O)C2CC2c2ccc(Cl)c(Cl)c2)CC1 (centres unmarked) [TCMDC-136260],59.16
3,O=c1c2ccccc2[nH]c2cc(Cl)ccc12 [TCMDC-123989],-7.86
4,O=C(C=Cc1ccc(Cl)c(Cl)c1)NCCCCCN1CCC(CCCNS(=O)(=O)c2ccc(F)cc2)CC1 [TCMDC-139589],110.7
5,Cc1cc(NN=Cc2ccc(Cl)cc2)c2ccccc2n1 [TCMDC-123979],12.17
6,O=C(NCC1CCC(C(=O)O)CC1)c1ccc(/C=C/C(=O)N2CCc3ccccc3C2c2ccc3c(c2)OCO3)cc1 (stereo not drawn) [TCMDC-138267],-9.047
7,CCc1c(C)nc2nc(Cc3cccc(F)c3)nn2c1N1CCN(c2ccccn2)CC1 [TCMDC-124593],5.465
8,CC(=O)Nc1cccc(C(=O)Nc2nc3ccc(-c4cc(=O)[nH]c(Nc5ccccc5Cl)n4)cc3[nH]2)c1 [TCMDC-135793],-20.56
9,COc1ccc(Oc2ccc(Nc3ccnc4ccc(C(F)(F)F)cc34)cc2)cc1OC [TCMDC-138310],-11.17
10,COc1ccc(NC(=O)c2ccc(-c3nc(-c4ccc(Cl)cc4)cs3)cc2)cc1N1CCN(C)CC1 [TCMDC-138685],18.54
11,Cc1cnc(CNCc2ccc(S(=O)(=O)Nc3ccc(Oc4cccc(Cl)c4)cc3)cc2)cn1 [TCMDC-136202],-12.09
12,O=C(NCCSCc1c(F)cccc1Cl)c1cnc2c(c1)nc(-c1cnc(-c3ccccc3)[nH]1)n2CCc1cnc[nH]1 [TCMDC-139691],-6.07
13,COc1ccc2ncc(Cl)c(CCN3CC[C@@H](CNCc4cc5c(cn4)OCS5)C3)c2n1 [TCMDC-135904],-4.396
14,O=c1ccc2ccc(F)cc2n1CCN1CCC(NCc2ccc(-c3ccccn3)s2)CC1 [TCMDC-135133],2.874
15,COc1cc(CNCCCCCCNCc2cc(OC)c3ccccc3c2OC)c(OC)c2ccccc12 [TCMDC-137502],106.1
16,Nc1ncnc2occ(-c3ccc(NC(=O)Nc4cc(C(F)(F)F)ccc4F)cc3)c12 [TCMDC-141371],14.45
17,Cc1ccc(-c2nc(Nc3ccncc3)c3ccccc3n2)s1 [TCMDC-134482],16.52
18,Cc1[nH]c(C)c(-c2ccc(CCc3ccc(F)cc3F)cc2)c(=O)c1Br [TCMDC-135461],65.46
19,COc1ccc(-c2cc(C(=O)N[C@@H](CC3CCCCC3)C(=O)NCCN3CCCCC3)ccc2O)cc1 [TCMDC-140805],23
20,COC(=O)c1ccc(C2OC3(C(=O)c4ccccc4C3=O)C(OC)=C2Cl)cc1C(C)=O (centres unmarked) [TCMDC-125782],-9.104
